The full list was thinned out, with hits kept by preference.
Pf Dd2 growth = inhibitors of Plasmodium falciparum Dd2 growth. P. falciparum Dd2 growth, SYBR Green, 72 h. Potency, µM (highest dose often 28.9 µM), for inactives: top-dose activity, negative = inhibition, hits mostly inhibitors. 120,000 compounds, 4.3% hits. AID 1347417; active = well fitted inhibition curve with a large enough effect;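 note: plate controls were DMSO vehicle for no effect and reference drug for full effect; nearly all actives have a fitted effect of over 65% in size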
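Readout: SYBR Green fluorescence, 485 nm excitation, 535 nm emission, after ~16 h lysis at 37C. Before that, Dd2-infected red cells (2.5% hematocrit) grew 72 h with compound, 29 uM top final concentration.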
* = called active by the depositor; [ ] = another dose, or the depositor's remark. Potency is the fitted concentration of half-maximal effect.

For CC(C)CN1C(=O)C(CC(=O)N2CCOCC2)Sc2ncccc21 (centres undefined) the results were Pf Dd2 growth 5%.
Screening Cc1nc2ccccc2c(=O)n1-c1ccc(NC(=O)c2ccccc2[N+](=O)[O-])cc1 returned Pf Dd2 growth 6%.
CC(C)NC(=O)NCc1nnc2n1C(C(=O)N(C)C)CC2 (centres undefined) was read as Pf Dd2 growth inactive.
Screening CCNc1ccc(-c2nc(-c3ccccn3)no2)cc1[N+](=O)[O-] returned Pf Dd2 growth -14%.
For C#CCNC(=O)CC[C@@H]1CNC(=O)[C@@H]2C[C@H](NC(=O)c3ccco3)CN12 the results were Pf Dd2 growth -14%[44.1 µM].
CC(CN1CC2(CCN(C(=O)CN3C(=O)CNC3=O)CC2)OC1=O)c1ccccc1 (centres undefined) was read as Pf Dd2 growth 10%.
`CCN1c2cc(C(=O)Nc3ccc(C)cc3C)ccc2C(=O)N2CCCCCC21` (centres undefined) gave Pf Dd2 growth inactive.
Screening CC(C)CCN1C(=O)CC[C@]2(C(=O)NC3CC3)CCCC[C@@H]12 returned Pf Dd2 growth 25%.
For Cc1ccc(CNCc2c(C(=O)O)n(Cc3ccccc3C)c3cc(C)ccc23)cc1 the results were Pf Dd2 growth 3.2µM*.
Screening Cc1ccc(-n2c(=O)c3c(C)c(C(=O)N(C)C)sc3n(Cc3ccccc3C)c2=O)cc1C returned Pf Dd2 growth 22%.
`COc1ccc(C(=O)NCC(c2ccc(Cl)cc2)N2CCCCC2)cc1` (centres undefined) gave Pf Dd2 growth -10%.
For NC(=O)C1CCN(c2ncnc3c2cnn3-c2cccc(Cl)c2)CC1 the results were Pf Dd2 growth inactive.
For COCC1CN(C2CCC2)CC12CCN(C(=O)c1ccccn1)CC2 (centres undefined) the results were Pf Dd2 growth 11%.
For Cc1nn(C)c2c1c(C(F)(F)F)cc(=O)n2C(C)C(=O)NCc1ccccc1Cl (centres undefined) the results were Pf Dd2 growth -7%.
For COC(=O)c1cccc(C(=O)N2CCC(Cc3nc(-c4ccc(F)cc4)no3)CC2)c1 the results were Pf Dd2 growth 10µM*.
Cc1cc2cc(-c3c(C)noc3C)nc(N(C)C)c2o1 was read as Pf Dd2 growth inactive.
`CCc1ccc2occ(CC(=O)N(Cc3ccc(N(C)C)cc3)C3CCS(=O)(=O)C3)c2c1` (centres undefined) gave Pf Dd2 growth -14%.
`CC(C)CNc1ccc2c(n1)C(C)(C(=O)Nc1ccncc1)CN(Cc1ccccc1)C2` (centres undefined) gave Pf Dd2 growth 2.2µM*.
Screening c1ccc2nc(-n3nc(C4CCOC4)nc3C3CC3)cnc2c1 (centres undefined) returned Pf Dd2 growth -14%.
`COc1ccccc1C(=O)N1CCc2nc(C3CC3)nc(-c3ccc(Cl)cc3)c2C1` gave Pf Dd2 growth 11µM*.
`CCOc1ccccc1C(=O)N[C@@H]1CN(Cc2cccnc2)C[C@H]1CN(C)C` gave Pf Dd2 growth -37%.
`c1ccc(C2=NOC3(CCCN(Cc4ccsc4)C3)C2)nc1` (centres undefined) gave Pf Dd2 growth -13%.
CCn1c(CN2CCCCC2)nc2cc(NC(=O)COc3ccc(C(C)(C)C)cc3)ccc21 was read as Pf Dd2 growth 8.9µM*.
O=C(O)CCc1nnc2cnc3ccccc3n12 was read as Pf Dd2 growth 12%.
Cc1nnc(CN(C)c2ccc(-c3nc(CCCc4ccccc4)no3)cn2)o1 was read as Pf Dd2 growth inactive.
`CN(C)c1cc(N2CCCC(NS(=O)(=O)C3CC3)C2)ncn1` (centres undefined) gave Pf Dd2 growth 16%[5.79 µM].
O=C(N[C@H]1CCN2C(=O)c3cc(/C=C/c4ccccc4)ccc3NC(=O)[C@H]12)c1cnccn1 was read as Pf Dd2 growth -14%[44.1 µM].
Screening CC(C)N1C(=O)C2(CCCC2)C1C(=O)N1CCN(C2CCCCC2)CC1 (centres undefined) returned Pf Dd2 growth 10µM*.
Screening O=C(Nc1cc(-c2cccc(Cl)c2)nn1-c1ccccc1)c1ccccc1F returned Pf Dd2 growth -10%.
`CCC[C@@H]1CN(C(=O)c2ccccc2-c2ccccc2F)C[C@H]1NC(C)=O` gave Pf Dd2 growth -4%.
Screening CC(=O)N1c2ccc(S(=O)(=O)NCc3ccccc3Cl)cc2CC1C (centres undefined) returned Pf Dd2 growth 66%.
Cc1cc(Br)ccc1NC(=O)C1(S(=O)(=O)c2ccc(Cl)cc2)CC1 was read as Pf Dd2 growth -2%.
`O=C(c1ccncc1)N1CCC2(CC1)CC(OCC1CC1)CCO2` (centres undefined) gave Pf Dd2 growth 23%.
Screening CCC[C@H]1CN(S(=O)(=O)c2ccc(-c3ccn[nH]3)o2)C[C@@H]1N returned Pf Dd2 growth inactive.
`CC(=O)Nc1cccc(-c2nnc(SCC(=O)c3ccc([N+](=O)[O-])cc3)o2)c1` gave Pf Dd2 growth 5%.
Screening CCc1ccc(NC(=O)CSc2nc3ccccc3c(=O)n2CCNC(C)=O)cc1 returned Pf Dd2 growth 73%.
`CC(C)(N)C(=O)N1CCN(c2nc(-c3ccccc3)nc3c2CCC3)CC1` gave Pf Dd2 growth inactive.
`CC1(C)[C@H](Cc2cc(COc3ccccc3)on2)C[C@@H]1NC(=O)NCc1ccccc1` gave Pf Dd2 growth -1%[44.1 µM].
Cc1ccc(C(C)NC(=O)CNC23CC4CC(CC(C4)C2)C3)cc1 (centres undefined) was read as Pf Dd2 growth 6.3µM*.
`CNS(=O)(=O)c1cc(-c2nnc(Nc3cc(C)ccc3C)c3ccccc23)ccc1C` gave Pf Dd2 growth 5µM*.
`COc1ccc2nc3sc(C(=O)Nc4ccccc4F)cc3cc2c1` gave Pf Dd2 growth 9%.
Screening COc1ccc(NC(=O)Cn2cc(C(=O)C3CCCCC3)c3ccccc32)cc1 returned Pf Dd2 growth -29%.
`COCCN1C(=O)c2ccccc2C(C(=O)Nc2ccc3[nH]ccc3c2)C12CCCC2` (centres undefined) gave Pf Dd2 growth 11µM*.
`Cc1ccn2cc(CNC(=O)c3cccc(C(F)(F)F)c3)nc2c1` gave Pf Dd2 growth 17%.
`COc1cccc(C2CC(=O)Nc3c2c(=O)nc2c(C)cccn32)c1` (centres undefined) gave Pf Dd2 growth 21%.
Screening CSCC(=O)Nc1ccc2n(c1=O)C[C@H]1C[C@@H]2CN(C(=O)CSCC(=O)O)C1 returned Pf Dd2 growth 1%[44.1 µM].
Screening COc1cc(CNc2nc(-c3c(C)noc3C)cc3cc(C)oc23)cc(OC)c1 returned Pf Dd2 growth inactive.
For Cc1cccc(Nc2nnc(-c3ccc(C)c(S(=O)(=O)N4CCCCC4)c3)c3ccccc23)c1 the results were Pf Dd2 growth 36%.
`CCN(Cc1ccccc1)C(=O)CC1CCCN(c2cnn(C)c(=O)c2)C1` (centres undefined) gave Pf Dd2 growth -7%.
For CC(C)CNc1ccc2c(n1)C(C)(C(=O)N1CCC1)CN(Cc1ccccc1)C2 (centres undefined) the results were Pf Dd2 growth inactive.
CCOC(=O)c1cnc2ccc(C)cc2c1Nc1ccc(N(CC)CC)cc1 was read as Pf Dd2 growth 4.5µM*.
`O=C(Cn1nc2c(cc1=O)CCCCC2)Nc1cc(F)c(F)c(F)c1` gave Pf Dd2 growth -2%.
COc1ccc2c(c1)OCC(CNC(=O)c1scc3c1OCCO3)C2 (centres undefined) was read as Pf Dd2 growth -19%.
Cn1cnc(C(=O)N2CCC(OC3CCN(Cc4cccnc4)CC3)CC2)c1 was read as Pf Dd2 growth 11%.
CN(C)Cc1ccc(-c2cc3c(ccn3Cc3ccncc3)c(N3CCOCC3)n2)cc1 was read as Pf Dd2 growth 11µM*.
Screening COCc1ccc2c(c1)c(OC(C)(C)C(=O)NCC1CC1)nn2Cc1ccccc1 returned Pf Dd2 growth 4.5µM*.
